According to ChEMBL document CHEMBL2218924, “A broad activity screen in support of a chemogenomic map for kinase signalling research and drug discovery” (Biochem J, 2013):

How the values were obtained:
[1] = biological target: Serine/threonine-protein kinase PAK 4 (Homo sapiens) (UniProt O96013); conditions: at 1 µM
[2] = biological target: Serine/threonine-protein kinase PAK 4 (Homo sapiens) (UniProt O96013); conditions: at 10 µM
[3] = biological target: Serine/threonine-protein kinase PAK 5 (Homo sapiens) (UniProt Q9P286); conditions: at 1 µM
Sequence of Serine/threonine-protein kinase PAK 5 (Homo sapiens) (Q9P286 whole entry, looked up): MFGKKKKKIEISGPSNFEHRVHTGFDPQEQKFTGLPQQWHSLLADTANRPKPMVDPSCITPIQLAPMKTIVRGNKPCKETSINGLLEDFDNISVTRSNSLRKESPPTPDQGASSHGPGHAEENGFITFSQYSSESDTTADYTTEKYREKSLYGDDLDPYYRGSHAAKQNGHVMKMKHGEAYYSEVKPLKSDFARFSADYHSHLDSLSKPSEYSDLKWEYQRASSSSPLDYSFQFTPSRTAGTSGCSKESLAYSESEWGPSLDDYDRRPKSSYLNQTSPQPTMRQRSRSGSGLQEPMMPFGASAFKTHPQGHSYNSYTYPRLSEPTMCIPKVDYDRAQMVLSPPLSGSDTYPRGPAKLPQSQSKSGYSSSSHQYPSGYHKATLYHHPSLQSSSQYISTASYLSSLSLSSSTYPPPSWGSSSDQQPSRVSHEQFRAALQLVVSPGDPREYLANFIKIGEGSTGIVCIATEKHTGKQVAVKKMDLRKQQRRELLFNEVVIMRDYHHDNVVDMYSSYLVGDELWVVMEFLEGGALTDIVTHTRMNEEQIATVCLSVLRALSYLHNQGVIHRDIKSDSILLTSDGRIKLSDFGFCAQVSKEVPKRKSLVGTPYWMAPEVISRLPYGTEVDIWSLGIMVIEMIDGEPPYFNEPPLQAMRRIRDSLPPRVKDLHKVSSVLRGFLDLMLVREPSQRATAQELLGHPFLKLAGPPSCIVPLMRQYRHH

[4] = biological target: Serine/threonine-protein kinase PAK 5 (Homo sapiens) (UniProt Q9P286); conditions: at 10 µM
[5] = biological target: Serine/threonine-protein kinase PAK 6 (Homo sapiens) (UniProt Q9NQU5); conditions: at 1 µM
[6] = biological target: Serine/threonine-protein kinase PAK 6 (Homo sapiens) (UniProt Q9NQU5); conditions: at 10 µM
[7] = biological target: PAS domain-containing serine/threonine-protein kinase (Homo sapiens) (UniProt Q96RG2); conditions: at 10 µM
Sequence of PAS domain-containing serine/threonine-protein kinase (Homo sapiens) (Q96RG2 whole entry, the tested form may be a part): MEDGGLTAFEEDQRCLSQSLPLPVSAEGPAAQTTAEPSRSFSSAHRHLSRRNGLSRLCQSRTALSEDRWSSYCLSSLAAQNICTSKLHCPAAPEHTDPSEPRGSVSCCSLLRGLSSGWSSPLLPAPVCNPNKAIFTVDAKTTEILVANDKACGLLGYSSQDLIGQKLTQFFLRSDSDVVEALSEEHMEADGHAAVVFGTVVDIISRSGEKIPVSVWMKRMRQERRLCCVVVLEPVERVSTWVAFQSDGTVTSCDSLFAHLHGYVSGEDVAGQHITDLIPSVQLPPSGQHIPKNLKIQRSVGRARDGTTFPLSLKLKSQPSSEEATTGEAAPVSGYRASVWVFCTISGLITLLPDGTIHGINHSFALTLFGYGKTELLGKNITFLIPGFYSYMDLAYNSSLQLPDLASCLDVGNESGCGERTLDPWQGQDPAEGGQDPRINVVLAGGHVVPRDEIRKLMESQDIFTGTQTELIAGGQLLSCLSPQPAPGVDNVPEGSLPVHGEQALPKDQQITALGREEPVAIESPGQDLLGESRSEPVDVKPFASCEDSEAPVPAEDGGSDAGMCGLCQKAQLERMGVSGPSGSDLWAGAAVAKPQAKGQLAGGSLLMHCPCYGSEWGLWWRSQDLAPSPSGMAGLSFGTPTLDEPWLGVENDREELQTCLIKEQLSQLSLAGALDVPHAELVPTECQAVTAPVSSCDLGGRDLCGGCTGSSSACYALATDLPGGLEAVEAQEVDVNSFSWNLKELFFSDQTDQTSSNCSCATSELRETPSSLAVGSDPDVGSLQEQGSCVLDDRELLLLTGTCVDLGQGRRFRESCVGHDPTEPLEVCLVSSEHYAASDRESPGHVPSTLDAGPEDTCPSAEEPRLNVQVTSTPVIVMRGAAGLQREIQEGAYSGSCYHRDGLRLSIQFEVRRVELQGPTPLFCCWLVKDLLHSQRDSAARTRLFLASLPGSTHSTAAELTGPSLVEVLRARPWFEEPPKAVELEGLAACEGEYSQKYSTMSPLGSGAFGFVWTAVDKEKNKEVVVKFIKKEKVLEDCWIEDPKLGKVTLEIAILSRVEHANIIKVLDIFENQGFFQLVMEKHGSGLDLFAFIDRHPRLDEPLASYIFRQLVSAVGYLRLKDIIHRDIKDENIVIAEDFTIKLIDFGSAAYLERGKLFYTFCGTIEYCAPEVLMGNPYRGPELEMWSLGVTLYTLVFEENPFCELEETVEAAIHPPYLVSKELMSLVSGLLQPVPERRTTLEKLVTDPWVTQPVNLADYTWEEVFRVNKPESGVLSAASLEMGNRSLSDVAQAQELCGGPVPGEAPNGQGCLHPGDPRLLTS

[8] = biological target: Activated CDC42 kinase 1 (Homo sapiens) (UniProt Q07912); conditions: at 1 µM
[9] = biological target: Activated CDC42 kinase 1 (Homo sapiens) (UniProt Q07912); conditions: at 10 µM
[10] = biological target: ALK tyrosine kinase receptor (Homo sapiens) (UniProt Q9UM73); conditions: at 1 µM
Sequence of ALK tyrosine kinase receptor (Homo sapiens) (Q9UM73 19-1620 limits assumed): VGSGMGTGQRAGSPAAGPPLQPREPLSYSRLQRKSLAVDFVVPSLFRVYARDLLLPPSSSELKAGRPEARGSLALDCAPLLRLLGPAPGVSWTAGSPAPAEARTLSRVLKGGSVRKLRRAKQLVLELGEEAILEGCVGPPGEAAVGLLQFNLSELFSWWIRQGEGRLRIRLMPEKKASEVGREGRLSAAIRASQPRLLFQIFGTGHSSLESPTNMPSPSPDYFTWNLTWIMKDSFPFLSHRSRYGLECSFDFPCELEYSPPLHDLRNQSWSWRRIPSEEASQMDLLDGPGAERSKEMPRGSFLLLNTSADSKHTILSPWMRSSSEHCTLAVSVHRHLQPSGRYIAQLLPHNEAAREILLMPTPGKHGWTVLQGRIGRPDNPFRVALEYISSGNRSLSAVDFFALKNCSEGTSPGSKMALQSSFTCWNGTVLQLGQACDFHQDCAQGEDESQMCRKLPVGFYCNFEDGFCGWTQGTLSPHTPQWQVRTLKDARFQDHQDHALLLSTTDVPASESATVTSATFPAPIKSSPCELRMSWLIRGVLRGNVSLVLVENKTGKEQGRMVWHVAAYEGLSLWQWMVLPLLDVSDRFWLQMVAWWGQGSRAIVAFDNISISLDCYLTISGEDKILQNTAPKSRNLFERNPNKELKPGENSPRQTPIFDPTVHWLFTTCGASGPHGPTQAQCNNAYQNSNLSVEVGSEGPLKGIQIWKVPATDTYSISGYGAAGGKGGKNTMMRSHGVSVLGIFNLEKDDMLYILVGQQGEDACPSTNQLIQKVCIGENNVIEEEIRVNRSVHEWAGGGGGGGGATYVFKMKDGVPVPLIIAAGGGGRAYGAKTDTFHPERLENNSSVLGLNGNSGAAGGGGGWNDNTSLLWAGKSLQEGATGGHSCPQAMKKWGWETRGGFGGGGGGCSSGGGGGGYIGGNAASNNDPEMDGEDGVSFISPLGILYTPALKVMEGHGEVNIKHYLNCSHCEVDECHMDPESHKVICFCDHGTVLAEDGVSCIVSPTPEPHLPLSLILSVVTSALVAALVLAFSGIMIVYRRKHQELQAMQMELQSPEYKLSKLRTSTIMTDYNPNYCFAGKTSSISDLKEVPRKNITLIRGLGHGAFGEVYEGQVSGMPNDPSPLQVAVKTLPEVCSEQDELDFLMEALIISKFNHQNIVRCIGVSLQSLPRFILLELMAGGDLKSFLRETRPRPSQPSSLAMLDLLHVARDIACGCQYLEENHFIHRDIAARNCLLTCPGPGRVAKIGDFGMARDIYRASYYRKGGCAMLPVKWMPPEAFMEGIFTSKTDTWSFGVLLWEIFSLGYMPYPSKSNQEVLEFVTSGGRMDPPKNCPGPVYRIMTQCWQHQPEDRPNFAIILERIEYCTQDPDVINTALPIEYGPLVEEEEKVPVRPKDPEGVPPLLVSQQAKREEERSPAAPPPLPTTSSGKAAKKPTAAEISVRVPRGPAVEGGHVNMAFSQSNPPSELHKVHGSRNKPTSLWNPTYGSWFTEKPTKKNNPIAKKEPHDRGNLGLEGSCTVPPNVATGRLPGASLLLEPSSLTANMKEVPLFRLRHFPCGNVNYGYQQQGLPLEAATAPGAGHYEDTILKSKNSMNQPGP

[11] = biological target: ALK tyrosine kinase receptor (Homo sapiens) (UniProt Q9UM73); conditions: at 10 µM
[12] = biological target: T1, Activin receptor type-1B (Homo sapiens) (UniProt P36896); conditions: at 1 µM
T1 sequence (whole entry): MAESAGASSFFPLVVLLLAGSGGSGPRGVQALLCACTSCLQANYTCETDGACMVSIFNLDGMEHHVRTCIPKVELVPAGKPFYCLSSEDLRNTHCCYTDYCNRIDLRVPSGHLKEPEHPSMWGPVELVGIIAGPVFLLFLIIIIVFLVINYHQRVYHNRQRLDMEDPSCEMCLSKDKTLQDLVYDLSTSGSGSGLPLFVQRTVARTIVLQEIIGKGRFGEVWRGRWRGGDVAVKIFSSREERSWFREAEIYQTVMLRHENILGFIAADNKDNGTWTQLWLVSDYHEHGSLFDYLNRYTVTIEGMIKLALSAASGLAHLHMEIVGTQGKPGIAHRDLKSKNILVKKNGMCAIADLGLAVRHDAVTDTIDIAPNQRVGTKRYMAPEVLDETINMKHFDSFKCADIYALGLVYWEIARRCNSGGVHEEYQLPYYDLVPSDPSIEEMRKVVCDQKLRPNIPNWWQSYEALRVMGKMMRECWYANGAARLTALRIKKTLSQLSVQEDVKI

[13] = biological target: T1, Activin receptor type-1B (Homo sapiens); conditions: at 10 µM
[14] = biological target: T2, AMP-activated protein kinase (AMPK) alpha-1/beta-1/gamma-1 (Homo sapiens) (UniProt P54619+Q9Y478+Q13131); conditions: at 1 µM
T2 sequence (P54619 whole entry): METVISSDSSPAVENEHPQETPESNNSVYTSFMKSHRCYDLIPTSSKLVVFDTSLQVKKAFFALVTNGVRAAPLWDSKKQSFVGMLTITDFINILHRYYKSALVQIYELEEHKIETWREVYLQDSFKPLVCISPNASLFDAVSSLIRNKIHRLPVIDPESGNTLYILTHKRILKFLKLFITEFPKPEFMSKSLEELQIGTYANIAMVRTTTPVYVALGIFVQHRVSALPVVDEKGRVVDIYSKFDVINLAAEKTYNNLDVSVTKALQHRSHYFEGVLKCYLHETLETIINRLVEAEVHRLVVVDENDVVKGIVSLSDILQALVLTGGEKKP
T2 sequence (Q13131 whole entry partner): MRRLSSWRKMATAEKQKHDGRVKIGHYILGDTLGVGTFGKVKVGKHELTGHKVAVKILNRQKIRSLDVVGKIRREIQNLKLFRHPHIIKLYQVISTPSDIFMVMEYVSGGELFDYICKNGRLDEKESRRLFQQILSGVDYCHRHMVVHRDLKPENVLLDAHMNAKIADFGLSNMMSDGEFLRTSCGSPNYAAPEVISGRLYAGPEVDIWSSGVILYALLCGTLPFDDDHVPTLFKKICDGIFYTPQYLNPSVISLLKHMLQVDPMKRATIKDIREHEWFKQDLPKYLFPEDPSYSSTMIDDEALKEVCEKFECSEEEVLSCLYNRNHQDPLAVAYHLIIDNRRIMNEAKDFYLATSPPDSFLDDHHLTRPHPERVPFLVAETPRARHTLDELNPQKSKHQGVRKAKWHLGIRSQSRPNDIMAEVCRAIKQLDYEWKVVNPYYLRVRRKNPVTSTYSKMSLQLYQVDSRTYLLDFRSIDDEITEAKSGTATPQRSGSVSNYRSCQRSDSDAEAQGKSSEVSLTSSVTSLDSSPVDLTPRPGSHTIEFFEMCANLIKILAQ
T2 sequence (Q9Y478 2-270 partner limits assumed): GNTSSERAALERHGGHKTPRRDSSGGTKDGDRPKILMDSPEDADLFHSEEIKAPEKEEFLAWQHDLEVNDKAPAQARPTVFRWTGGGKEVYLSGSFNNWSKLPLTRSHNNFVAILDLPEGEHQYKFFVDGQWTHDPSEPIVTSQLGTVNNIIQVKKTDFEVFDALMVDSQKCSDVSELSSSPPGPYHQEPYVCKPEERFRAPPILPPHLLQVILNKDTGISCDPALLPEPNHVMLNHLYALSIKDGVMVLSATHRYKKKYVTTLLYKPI

[15] = biological target: T2, AMP-activated protein kinase (AMPK) alpha-1/beta-1/gamma-1 (Homo sapiens); conditions: at 10 µM
[16] = biological target: T3, AMP-activated protein kinase, AMPK (Homo sapiens) (UniProt P54646+O43741+P54619+Q9UGJ0+Q9Y478+Q13131+Q9UGI9); conditions: at 1 µM
[17] = biological target: T3, AMP-activated protein kinase, AMPK (Homo sapiens); conditions: at 10 µM
[18] = biological target: T4, NUAK family SNF1-like kinase 1 (Homo sapiens) (UniProt O60285); conditions: at 1 µM
T4 sequence (whole entry): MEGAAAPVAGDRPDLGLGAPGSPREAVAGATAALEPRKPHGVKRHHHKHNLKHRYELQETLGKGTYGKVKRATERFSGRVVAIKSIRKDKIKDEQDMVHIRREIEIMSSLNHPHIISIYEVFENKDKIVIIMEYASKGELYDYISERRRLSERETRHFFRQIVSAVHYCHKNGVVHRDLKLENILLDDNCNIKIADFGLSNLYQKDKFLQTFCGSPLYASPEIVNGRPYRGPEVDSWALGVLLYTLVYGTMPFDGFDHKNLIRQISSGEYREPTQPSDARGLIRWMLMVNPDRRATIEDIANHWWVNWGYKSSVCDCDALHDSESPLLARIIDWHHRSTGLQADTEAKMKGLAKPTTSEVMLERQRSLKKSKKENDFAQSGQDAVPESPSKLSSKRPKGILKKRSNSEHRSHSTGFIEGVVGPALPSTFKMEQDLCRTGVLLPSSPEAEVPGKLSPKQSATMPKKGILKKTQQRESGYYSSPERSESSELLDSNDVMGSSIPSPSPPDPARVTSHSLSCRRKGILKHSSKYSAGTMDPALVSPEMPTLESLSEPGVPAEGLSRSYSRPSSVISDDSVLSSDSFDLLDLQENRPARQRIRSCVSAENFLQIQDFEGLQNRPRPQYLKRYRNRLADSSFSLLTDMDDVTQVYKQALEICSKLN

[19] = biological target: T4, NUAK family SNF1-like kinase 1 (Homo sapiens); conditions: at 10 µM
[20] = biological target: T5, Mitogen-activated protein kinase kinase kinase 5 (Homo sapiens) (UniProt Q99683); conditions: at 1 µM
T5 sequence (whole entry): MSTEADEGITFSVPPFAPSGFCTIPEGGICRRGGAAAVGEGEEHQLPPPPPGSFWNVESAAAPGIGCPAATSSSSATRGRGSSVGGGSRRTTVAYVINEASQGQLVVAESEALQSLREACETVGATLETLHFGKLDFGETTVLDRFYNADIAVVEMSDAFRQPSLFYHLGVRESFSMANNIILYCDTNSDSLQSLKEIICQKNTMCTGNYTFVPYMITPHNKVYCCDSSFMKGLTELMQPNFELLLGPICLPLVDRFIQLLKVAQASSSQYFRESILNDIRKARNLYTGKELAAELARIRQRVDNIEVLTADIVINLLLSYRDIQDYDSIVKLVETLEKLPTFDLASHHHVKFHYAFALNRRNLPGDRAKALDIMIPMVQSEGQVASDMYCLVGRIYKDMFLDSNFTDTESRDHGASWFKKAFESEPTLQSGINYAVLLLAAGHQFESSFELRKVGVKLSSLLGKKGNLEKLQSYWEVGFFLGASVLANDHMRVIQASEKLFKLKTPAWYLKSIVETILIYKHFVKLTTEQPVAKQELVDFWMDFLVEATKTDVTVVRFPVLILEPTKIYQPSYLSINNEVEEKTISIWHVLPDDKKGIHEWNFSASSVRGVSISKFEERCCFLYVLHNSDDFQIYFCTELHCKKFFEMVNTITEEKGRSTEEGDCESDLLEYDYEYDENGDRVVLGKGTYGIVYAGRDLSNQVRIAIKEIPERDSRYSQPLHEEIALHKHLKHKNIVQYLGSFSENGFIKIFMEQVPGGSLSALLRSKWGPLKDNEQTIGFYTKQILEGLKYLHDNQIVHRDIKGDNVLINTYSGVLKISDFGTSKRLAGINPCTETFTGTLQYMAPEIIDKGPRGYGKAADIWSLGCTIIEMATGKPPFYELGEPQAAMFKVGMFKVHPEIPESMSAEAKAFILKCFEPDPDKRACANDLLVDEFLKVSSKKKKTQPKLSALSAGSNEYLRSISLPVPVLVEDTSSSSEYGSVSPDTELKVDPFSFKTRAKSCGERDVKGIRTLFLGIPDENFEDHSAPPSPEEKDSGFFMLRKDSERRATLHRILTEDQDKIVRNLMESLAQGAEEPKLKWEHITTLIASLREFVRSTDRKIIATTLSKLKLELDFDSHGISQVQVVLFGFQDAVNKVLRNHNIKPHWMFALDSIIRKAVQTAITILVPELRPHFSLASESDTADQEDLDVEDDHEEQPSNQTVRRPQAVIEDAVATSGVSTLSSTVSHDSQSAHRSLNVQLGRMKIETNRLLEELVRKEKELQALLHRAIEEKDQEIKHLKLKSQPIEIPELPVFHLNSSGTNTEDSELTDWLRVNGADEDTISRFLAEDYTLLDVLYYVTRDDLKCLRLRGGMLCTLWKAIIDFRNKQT

Compound	residual activity [1] [%]	residual activity [2] [%]	residual activity [3] [%]	residual activity [4] [%]	residual activity [5] [%]	residual activity [6] [%]	residual activity [7] [%]	residual activity [8] [%]	residual activity [9] [%]	residual activity [10] [%]	residual activity [11] [%]	residual activity [12] [%]	residual activity [13] [%]	residual activity [14] [%]	residual activity [15] [%]	residual activity [16] [%]	residual activity [17] [%]	residual activity [18] [%]	residual activity [19] [%]	residual activity [20] [%]
Cn1cc(/C=C2\C(=O)Nc3ccc(S(N)(=O)=O)cc32)c2ccccc21	28	7	41	26	46	22	71	60	36	56	31	118	104	9	4	9	4	18	11	29
COc1cc2ncnc(Nc3ccc(O)c(Br)c3)c2cc1OC	89	77	98	98	123	104	8	14	1	19	3	111	85	82	37	93	52	78	36	77
CCOc1cc2ncnc(Nc3cccc(Br)c3)c2cc1OCC	100	79	111	82	100	96	56	28	5	75	39	125	91	84	57	79	57	87	57	115
CCC(=O)Nc1ccc2ncnc(Nc3cccc(Br)c3)c2c1	99	86	97	98	107	93	36	70	36	81	88	125	105	103	94	105	87	99	92	108
CC(C)n1cnc2/c(=N/c3cccc(Cl)c3)nc(NCCO)[nH]c21	62	15	80	33	43	25	114	14	5	81	52	103	120	76	30	88	45	75	29	90
Nc1ccc2ncnc(NCCc3ccc(Oc4ccccc4)cc3)c2c1	107	87	100	81	95	84	65	81	55	81	67	102	103	51	28	65	42	108	23	87
CCN(CC)CCCCN1c2ccccc2Oc2ccc(Cl)cc21	107	97	100	90	104	109	13	113	81	92	132	136	100	116	100	131	112	115	87	96
N#C/C(=C(\N)Sc1ccc(N)cc1)c1ccccc1C(F)(F)F	101	94	90	89	96	96	105	50	43	65	65	108	111	75	57	77	62	106	62	106
Cc1ccc(S(=O)(=O)/C=C/C#N)cc1	99	95	106	106	95	84	86	81	75	99	93	103	106	89	89	87	86	109	94	111
COc1cccc(-c2cc(=O)c3ccccc3o2)c1N	105	96	122	99	96	89	101	83	70	95	83	111	108	101	96	98	94	109	93	119
COc1cc2ncnc(Nc3ccc(Oc4ccccc4)cc3)c2cc1OC	94	80	108	136	98	124	131	28	9	54	72	121	112	86	140	94	144	104	79	84
Nc1n[nH]c2nnc(-c3c(-c4ccccc4)nn4ccccc34)cc12	94	90	112	90	93	99	114	61	29	77	93	111	86	90	82	92	98	105	79	96
